HCMV antiviral = qHTS Assay for inhibitors of the human cytomegalovirus (HCMV). HFF cells, HCMV-luciferase reporter, 72 h; stronger effect = lower value. activity change, negative = inhibition, % at 57.5 µM. 410,000 compounds, 4.5% hits. AID 1259415, 2018; in the data active = activity change below about -60%; inconclusive = no clear call, values can overlap the other calls; inactive = above about -39%
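Two-dose cell screen: HFF monolayers treated with compounds and infected with luciferase-expressing HCMV at 1 PFU/cell, 72 h at 37C, then lysed for luciferase measurement.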
FMDV inh = High Throughput Screening for Foot and Mouth Disease Virus Antivirals. FMDV antiviral cell-based qHTS. Potency, µM (titrated, usually from 57.9 µM), inactives show at the highest dose activity change, negative = inhibition, most hits filed as inhibitors. 410,000 compounds, 1.2% hits; calls by dose curve; tested in HEK293T cells; also: read-out not given here; potency is read from the fitted curve at half-maximal effect; nearly all actives have a fitted effect of over 45% in size
HCV inh = qHTS Assay for Inhibitors of Hepatitis C Virus (HCV); Huh7.5.1 HCVcc-Cre infection, luciferase reporter, 44 h; Potency, µM (top dose mostly 41.8 µM), without a hit: at the top dose activity change, negative = inhibition, hits mostly inhibitors; 340,000 compounds, 3.4% hits; AID 651820, 2012; active = well fitted inhibition curve with a large enough effect; inconclusive = small, poorly fitted or top-dose-only effect, or another doubt; inactive = no such curve, though single readings can be large or run the other way; also: potency is read from the fitted curve at half-maximal effect
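After 44 h co-culture of compound, cells and HCVcc-Cre (~0.5 moi), substrate is added for 15 min at room temperature and luciferase measured over 15 sec. Cells were seeded at 1,000/well and pre-cultured 4 h.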
VACV mCherry inh = qHTS for Stage-Specific Inhibitors of Vaccinia Orthopoxvirus: mCherry Reporter Primary qHTS | Potency, µM (doses to about 36.5 µM), inactives show top-dose activity change, negative = inhibition, actives largely listed as inhibitors | Vaccinia virus mCherry reporter infection, fluorescence | 310,000 compounds, 0.63% hits; calls by dose curve; tested in A549 cells; also: potency is read from the fitted curve at half-maximal effect; nearly all actives have a fitted effect of over 35% in size
VACV Venus inh = qHTS for Stage-Specific Inhibitors of Vaccinia Orthopoxvirus: Venus Reporter Primary qHTS | Potency, µM (titrated, usually from 36.5 µM), for the others: at the top dose activity change, negative = inhibition, actives largely listed as inhibitors | 330,000 compounds, 0.46% hits | AID 720580, 2013 | Vaccinia virus Venus reporter expression, fluorescence; calls by dose curve; tested in A549 cells; also: potency is read from the fitted curve at half-maximal effect; nearly all actives have a fitted effect of over 30% in size
* marks the source's active call; other numbers are inactive results; i = inactive; ? = inconclusive; nt = no result given; + = active, no number; ! = a repeat was not active. Hits are enriched below; roughly 7.3% of the tested compounds scored in any of these assays. % is scaled to controls: 0 for no effect and ±100 for the full control effect.

SMILES	HCMV antiviral	FMDV inh	HCV inh	VACV mCherry inh	VACV Venus inh
COc1ccc(N2CCN(CC(=O)Nc3ncc(C)s3)CC2)cc1	-18	-16%	-19%	nt	nt
Cc1occc1C(=O)N1CCCC(Nc2ccc(C(C)C)cc2)C1 (configuration not stated)	-65*	0%	-14%	-26%	-23%
O=S(=O)(c1ccc(NC(=S)NN=Cc2ccccc2O)cc1)N1CCCCC1	-61*	-24%	?	13µM*	?
CCCn1c2ccc(/C(C)=N\O)cc2c2cc(/C(C)=N/O)ccc21	45	-19%	13µM*	-23%	-29%
CC(C)=CCCC(C)CN1CCC(N2CCC(C(=O)N3CCOCC3)CC2)CC1 (configuration not stated)	-9	-8%	0.89µM*	nt	nt
CCn1c(COc2ccc(C)cc2)nnc1SCc1nc2ccccc2[nH]1	-65*	?	14µM*	nt	nt
Cc1ccc(S(=O)(=O)N(C)c2c(C)ccc(S(=O)(=O)N3CCN(C)CC3)c2C)cc1	-3	1%	0%	-13%	-26%
O=C(Nc1cccc(Cl)c1)c1ccc2nc(CCc3ccccc3)oc2c1	40	-17%	nt	-17%	-10%
CCCCc1ccc(N/C(N)=N/c2nc(C)cc(C)n2)cc1	-97*	25µM*	-84%	?	?
CC(CNC(=O)c1cc(COc2ccc3ncccc3c2)on1)c1ccccc1 (configuration not stated)	-76*	?	?	-7%	-24%
CCOc1ccc(Cl)cc1CNCCc1ccc(F)cc1	-33	-24%	3%	i	-2%
O=c1[nH][nH]c(C(F)(F)F)c1C=Nc1ccccc1	-7	0%	5%	nt	nt
O=C(CN1CCCCC1)N1CCN(S(=O)(=O)c2ccccc2)C1	-103*	1%	-4%	0%	2%
O=C(C1=C[C@@H](c2ccc(Br)cc2)C[C@@H](OCCCCO)O1)N1CCN(Cc2ccccc2)CC1	-94*	?	-4%	?	?
COc1ccc(-c2cc(NC=O)c3ncc(-c4cccc(OC)c4)n3c2)cc1	-14	-16%	nt	-4%	-18%
O=C1ON=C(c2ccc(Cl)cc2)/C1=C/c1ccc(O)cc1	-100*	13µM*	?	7%	8%
COc1ccc(-c2nc3c(-c4ccc(Cl)cc4)cnn3cc2C)cc1F	-76*	-8%	-17%	2%	-1%
O=C(O)c1cccs1	nt	nt	nt	-11%	-4%
CNS(=O)(=O)c1cn(CC(=O)N2CCN(c3ccc(C)cc3C)CC2)cc1S(=O)(=O)NC	0	-4%	nt	-13%	-6%
CC(=O)N1CCN(C2=NC(=O)/C(=C/c3ccc(OS(=O)(=O)c4ccccc4)cc3)S2)CC1	-70*	-15%	-5%	nt	nt
CCN(CC)c1ccc2cc(-c3nnc(-c4ccccc4)o3)c(=O)oc2c1	81	3%	16%	-17%	-7%
COc1ccc(NC(=O)CCc2c(C)nc3c(c2C)c(=O)n(C)c(=O)n3C)c(OC)c1	-76*	?	nt	-5%	-10%
C=CCNc1sc(C(=O)c2ccccc2)c(N)c1-c1nc2ccccc2s1	nt	0%	-21%	-27%	?
Cc1ccc(NC(=O)C2CCN(S(=O)(=O)c3ccccc3)CC2)cc1	?	?	2%	i	-12%
CCc1cccc(C)c1NC(=O)COC(=O)c1c2c(nc3ccccc13)/C(=C\c1cccs1)CCC2	-28	-23%	1.1µM*	-16%	-22%
SMILES	HCMV antiviral	FMDV inh	HCV inh	VACV mCherry inh	VACV Venus inh
Cc1ccc(-c2cn3cccc(C)c3n2)cc1NS(=O)(=O)c1ccccc1	-85*	19%	nt	-19%	-12%
O=C(Cc1nc2ccccc2[nH]1)N1CCC(n2c(C3CCC3)nc3cccnc32)CC1	nt	32%	nt	i	0%
CC(=O)NC(c1ccco1)c1cc(Cl)c2ccccc2c1O (configuration not stated)	4	-16%	nt	nt	nt
CCN1C(C(=O)c2ccccc2)=C(OC(=O)COc2ccc(C)cc2)c2ccccc2S1(=O)=O	-32	-4%	nt	?	?
CS(=O)(=O)c1ccc(C(=O)OCC(=O)NC(=O)NC2CCCCC2)cc1[N+](=O)[O-]	nt	nt	nt	-25%	-22%
Cc1ccccc1C(=O)N1CCC2CC1c1cc(-c3ccc(F)cc3)ccc12 (configuration not stated)	12	32µM*	?	-3%	-26%
COc1ccc(N2CCN(CCCNC(=O)c3c(C)nn(-c4ccc(F)cc4)c3-n3cccc3)CC2)cc1	-25	?	nt	-25%	-11%
Cc1ccc(/C=N/NC(=O)c2cccc3ccccc23)o1	-10	6%	-6%	-18%	-14%
CCOc1ccccc1CNS(=O)(=O)c1cc(-c2onc(C)c2C)ccc1OC	+	54%	nt	-15%	-13%
O=C(NC(=S)Nc1ccc(Cc2ccncc2)cc1)c1ccccc1F	-99*	-20%	-25%	-17%	-27%
COc1cccc(C2=NN(C(C)=O)C(c3cn(-c4ccccc4)nc3-c3cccs3)C2)c1 (configuration not stated)	3	-5%	nt	-8%	-13%
CN(C)C(=O)CSc1nc2ccc(N3C(=O)c4ccccc4C3=O)cc2s1	-65*	1%	-17%	nt	nt
COc1ccc(N2CCc3c(C)nc4c(OC)cc(OC)cc4c32)c(OC)c1	-20	0%	11µM*	nt	nt
COc1ccc(-n2c(/C=C/c3ccccc3F)nc3cc(OC)c(OC)cc3c2=O)cc1Cl	15	-12%	nt	-25%	-23%
COc1ccc(NC(=O)CSc2nc3ccccc3n2CC(=O)NCc2ccc(F)cc2)cc1	-37	-12%	nt	-14%	-18%
O=C(NCc1ccc(F)cc1F)Nc1cnccc1C(F)(F)F	-68*	-12%	-5%	nt	nt
Cc1ccc(N2CC(C(=O)Nc3nccs3)CC2=O)cc1Cl (configuration not stated)	-91*	11%	?	nt	nt
CS(=O)(=O)c1ccc(-c2nnc(NC(=O)c3ccc(S(=O)(=O)N4CCCC4)cc3)o2)cc1	-23	-12%	17%	i	-10%
C=CCC[C@@H](Cc1ccc(F)cc1)C(=O)OC[C@H](Cc1c[nH]c2ccccc12)NC(=O)[C@H](CC=C)CC(=O)N(CCO)Cc1ccccc1	12	?	?	?	?
CCN(CC)c1ccc(/C=N/NC(=O)CCC(=O)NCc2ccccc2)c(O)c1	-16	14%	?	10µM*	?
CCN(CC)C(=O)[C@H]1CC(CC(=O)NCCN2CCOCC2)C(=O)N2CCc3c([nH]c4ccc(OC)cc34)[C@]12C (some centres not stated)	-19	-18%	4%	i	-12%
CC(CCc1ccc(O)cc1)N1CCOc2c(O)cc(-c3nc4ccccc4s3)cc2C1 (configuration not stated)	nt	-8%	nt	?	-33%
COc1ccc(OC)c(NC(=O)Nc2c(O)ccc3ccccc23)c1	17	21%	-29%	nt	nt
